Where two headings read alike, the source gives them in different places.

The values below come from article PMC11062922 (Nature Chemical Biology, 2023).

Common to all, as to parameters: species or system human, MV4-11 + K-562 + COLO205 + SK-N-BE2 + OVCAR-8
One assay concerns STK3. Particulars: read-out: apparent Kd, n = 1.
A further assay concerns MTOR. Particulars: read-out: apparent Kd, n = 1.
Another assay concerns ADRBK1. Particulars: read-out: apparent Kd, n = 1.
The test system of a further assay is CDK2. Particulars: read-out: apparent Kd, n = 1.
For a further assay, the system named is CDK5. Conditions: read-out: apparent Kd, n = 1.
Another assay concerns LIMK2. Particulars: read-out: apparent Kd, n = 1.
The subject of a further assay is ADCK1. Particulars: read-out: apparent Kd, n = 1.
For a further assay, the system named is CDK1. Conditions: read-out: apparent Kd, n = 1.
A further assay concerns MAPK8. Conditions: read-out: apparent Kd, n = 1.
Another assay has as its system PRKAG1. Particulars: read-out: apparent Kd, n = 1.
The test system of a further assay is COX5A. Particulars: read-out: apparent Kd, n = 1.
The subject of another assay is TESK1. Particulars: read-out: apparent Kd, compound concentrations: 100 nM and 1000 nM (sheet 'Samples'), n = 1.
Another assay relates to PTK2B. Conditions: read-out: apparent Kd, n = 1.
The next assay has as its system PTK2. Particulars: read-out: apparent Kd, n = 1.
Another assay has as its system PYGL. Particulars: read-out: apparent Kd, n = 1.
Another assay relates to STK16. Conditions: read-out: apparent Kd; compound concentrations:100 nM and 1000 nM (sheet 'Samples'); n = 1.
A further assay deals with IRAK3. Conditions: read-out: apparent Kd; compound concentrations:100 nM and 1000 nM (sheet 'Samples'); n = 1.
Where [1] appears, read: compound concentrations:100 nM and 1000 nM (sheet 'Samples').

With `Cn1cc(-c2cnc(N)c3c(-c4ccc5c(c4)CCN5C(=O)Cc4ccccc4)csc23)cn1` [GSK2593074A], the potency estimated from few doses with STK3 (setting [1]) is 1890 nM.
For the compound `CNc1nccc(-c2c(-c3ccc(F)cc3)ncn2C2CCN(C)CC2)n1` [SB-222903], the potency estimated from few doses with MTOR (setting [1]) is 295 nM.
Regarding `CC(=O)N1CCN(c2ccc(Nc3nccc(-c4sc(C(C)C)nc4-c4cccc(NS(=O)(=O)c5ccccc5)c4)n3)cn2)CC1` [GSK1645872A], the potency estimated from few doses with ADRBK1 (compound concentrations: 100 nM and 1000 nM (sheet 'Samples'), CATDS: 2.7359704437324502E-2) is 943 nM; in the assay on CDK2 (compound concentrations: 100 nM and 1000 nM (sheet 'Samples'), CATDS: 2.76064563935246E-2), 919 nM; in the assay with CDK5 (compound concentrations: 100 nM and 1000 nM (sheet 'Samples'), CATDS: 3.88696390995786E-2), 420 nM; in the assay with LIMK2 (compound concentrations: 100 nM and 1000 nM (sheet 'Samples'), CATDS: 4.5143474402307197E-2), 319 nM.
As for `N#Cc1cccc(Nc2nccc(-c3cnn4ncccc34)n2)c1` [GW778894X], the potency estimated from few doses in the assay with ADCK1 (setting [1]) was 2050 nM; with CDK1 (setting [1]), 1240 nM; in the assay on CDK2 (compound concentrations: 100 nM and 1000 nM (sheet 'Samples'), CATDS: 2.8219089282239498E-2), 194 nM; in the assay with CDK5 (setting [1]), 669 nM; in the assay with MAPK8 (setting [1]), 1330 nM.
As to `O=S(=O)(CCOCc1ccc(-c2ccc3ncnc(Nc4ccc(OCc5cccc(F)c5)c(Cl)c4)c3c2)o1)c1ccccc1` [GW615311X], the potency estimated from few doses was 1540 nM in the assay on MAPK8 (compound concentrations: 100 nM and 1000 nM (sheet 'Samples'), CATDS: 2.6376171995156399E-2); 527 nM in the assay on MTOR (compound concentrations: 100 nM and 1000 nM (sheet 'Samples'), CATDS: 4.7570184263153799E-2); 1450 nM in the assay with PRKAG1 (compound concentrations: 100 nM and 1000 nM (sheet 'Samples'), CATDS: 2.7047929037046701E-2); 2070 nM in the assay on STK3 (compound concentrations: 100 nM and 1000 nM (sheet 'Samples'), CATDS: 2.3351352966808198E-2).
Turning to `O=S(=O)(c1ccc(-c2ccnc3[nH]ccc23)cc1)N1CCCC1` [GSK846226A], in the assay with COX5A (setting [1]), the potency estimated from few doses was 848 nM.
On to `CC(C)c1nc(-c2ccc(F)c(NS(=O)(=O)c3c(F)cccc3F)c2)c(-c2ccnc(Nc3ccc(N4CCOCC4)nc3)n2)s1` [GSK1804250A], for which, in the assay on LIMK2 (setting [1]), the potency estimated from few doses is 478 nM.
For `CN1CCN(Cc2ccc(NC(=O)Nc3ccc(N(C)c4ccnc(Nc5ccc(CS(C)(=O)=O)cc5)n4)cc3)cc2)CC1.Cl` [GW827654A], in the assay on ADCK1 (compound concentrations: 100 nM and 1000 nM (sheet 'Samples'), CATDS: 3.6113243316098803E-2), the potency estimated from few doses is 1520 nM.
Take `CC(=O)N1CCN(c2ccc(Nc3nccc(-c4sc(C(C)C)nc4-c4cccc(NS(=O)(=O)c5cccc(Cl)c5)c4)n3)cn2)CC1` [GSK1660437A]: the potency estimated from few doses in the assay on LIMK2 (compound concentrations: 100 nM and 1000 nM (sheet 'Samples'), CATDS: 4.7315516345464E-2) is 946 nM.
Consider `CC(C)c1nc(-c2cccc(NS(=O)(=O)c3c(F)cccc3F)c2F)c(-c2ccnc(Nc3ccc(N4CCOCC4)nc3)n2)s1` [GSK2008607A], for which the potency estimated from few doses in the assay with CDK1 (compound concentrations: 100 nM and 1000 nM (sheet 'Samples'), CATDS: 1.7444638533949799E-2) is 2410 nM; in the assay on CDK2 (compound concentrations: 100 nM and 1000 nM (sheet 'Samples'), CATDS: 2.0277618916634502E-2), 1320 nM; with CDK5 (compound concentrations: 100 nM and 1000 nM (sheet 'Samples'), CATDS: 2.5832908266049601E-2), 668 nM; in the assay on LIMK2 (compound concentrations: 100 nM and 1000 nM (sheet 'Samples'), CATDS: 2.06856155254838E-2) it was 1240 nM; in the assay with TESK1 (CATDS: 2.61955130991521E-2) it was 646 nM.
In the case of `CC(C)c1nc(-c2cccc(NS(=O)(=O)c3c(F)cccc3F)c2)c(-c2ccnc(Nc3ccc(N4CCOCC4)nc3)n2)s1.Cl` [GSK1723980B], the potency estimated from few doses in the assay with CDK1 (compound concentrations: 100 nM and 1000 nM (sheet 'Samples'), CATDS: 1.4820123571840101E-2) was 1580 nM; with CDK2 (compound concentrations: 100 nM and 1000 nM (sheet 'Samples'), CATDS: 1.87425082345213E-2), 614 nM; in the assay with CDK5 (compound concentrations: 100 nM and 1000 nM (sheet 'Samples'), CATDS: 2.2922403030908301E-2) it was 350 nM; with LIMK2 (compound concentrations: 100 nM and 1000 nM (sheet 'Samples'), CATDS: 2.58899611952562E-2) it was 263 nM; in the assay on TESK1 (CATDS: 3.6756821103285202E-2), 132 nM.
As for `Cl.Cn1c(=O)c(Cc2ccc(F)cc2F)cc2cnc(NC3CCOCC3)nc21` [RO3308757-001], the values for the potency estimated from few doses with PTK2B (setting [1]) and in the assay with PTK2 (setting [1]) were 456 nM and 474 nM, respectively.
Turning to `Nc1ncc(-c2cn[nH]c2)c2scc(-c3ccc4c(c3)CCN4C(=O)Cc3ccccc3)c12` [GSK2593067A], the potency estimated from few doses with STK3 (compound concentrations: 100 nM and 1000 nM (sheet 'Samples'), CATDS: 6.6601304210445203E-2) was 1190 nM.
Consider `Clc1ccc(-c2nn3ncccc3c2-c2ccnc(Nc3ccccc3)n2)cc1` [GW829055X], for which the potency estimated from few doses in the assay with ADCK1 (compound concentrations: 100 nM and 1000 nM (sheet 'Samples'), CATDS: 3.6697893678181097E-2) was 1430 nM; with ADRBK1 (compound concentrations: 100 nM and 1000 nM (sheet 'Samples'), CATDS: 3.1852234097214598E-2) it was 2080 nM; in the assay on PRKAG1 (compound concentrations: 100 nM and 1000 nM (sheet 'Samples'), CATDS: 3.7997381036159197E-2), 1320 nM; with PYGL (compound concentrations: 100 nM and 1000 nM (sheet 'Samples'), CATDS: 3.3581254695289102E-2) it was 1800 nM; with STK3 (compound concentrations: 100 nM and 1000 nM (sheet 'Samples'), CATDS: 3.09457854656708E-2), 2270 nM.
Regarding `NS(=O)(=O)c1cccc(-c2ccc3nccc(-c4cccc(S(N)(=O)=O)c4)c3c2)c1` [GW867253X], in the assay with ADRBK1 (compound concentrations: 100 nM and 1000 nM (sheet 'Samples'), CATDS: 0.51630856929824398), the potency estimated from few doses is 1860 nM.
For the compound `COc1ccc(C2=C(Nc3cccc(O)c3)C(=O)NC2=O)cc1` [SB-390766], in the assay on STK16, the potency estimated from few doses was 1590 nM.
`COc1cc(F)c(F)c(F)c1C(=O)c1cnc(NC2CCN(S(C)(=O)=O)CC2)nc1N` [RO4600703-000]: the potency estimated from few doses with CDK1 (setting [1]) is 368 nM; with CDK2 (setting [1]) it was 90.2 nM; with CDK5 (setting [1]) it was 138 nM.
For the compound `COc1cc(N2CCN(C(C)C)CC2)ccc1Nc1nc(Nc2cccc(F)c2C(=O)O)c2cc[nH]c2n1` [GSK1819799A], the potency estimated from few doses was 84.9 nM in the assay with MAPK8 (compound concentrations: 100 nM and 1000 nM (sheet 'Samples'), CATDS: 0.22198197498325201); 466 nM in the assay with PTK2B (compound concentrations: 100 nM and 1000 nM (sheet 'Samples'), CATDS: 7.8469335656757594E-2); 522 nM in the assay on PTK2 (compound concentrations: 100 nM and 1000 nM (sheet 'Samples'), CATDS: 7.4046545419842305E-2).
As to `NC(=O)c1cccnc1COc1cc(-c2ccc(N3CCOCC3)nc2)cc2ncccc12` [BI01125081], the potency estimated from few doses was 577 nM in the assay with IRAK3 and 1240 nM with STK16.
As for `COc1ccc(Nc2nccc(N3CCC(NC(=O)Nc4cccc(OC)c4)C3)n2)cc1` (centres unmarked) [GSK1379742A], the potency estimated from few doses in the assay on CDK1 (compound concentrations: 100 nM and 1000 nM (sheet 'Samples'), CATDS: 0.12045824140997501) was 1770 nM.
As for `COc1ccc(C2=C(c3cn(C)c4ccccc34)C(=O)NC2=O)cc1OC` [RO3206363-000], the potency estimated from few doses was 99.5 nM in the assay with PRKAG1 (compound concentrations: 100 nM and 1000 nM (sheet 'Samples'), CATDS: 0.103334601265543); 1850 nM in the assay with PYGL (compound concentrations: 100 nM and 1000 nM (sheet 'Samples'), CATDS: 3.1878798319940699E-2).
Consider `Fc1ccc(-c2ncn(C3CCNCC3)c2-c2ccnc(Oc3ccc4c(c3)OCO4)n2)cc1` [SB-250715], for which the potency estimated from few doses is 1850 nM in the assay on ADCK1 (setting [1]), 2150 nM in the assay on ADRBK1 (setting [1]), 1750 nM in the assay with PRKAG1 (setting [1]) and 1990 nM with PYGL (setting [1]).
With `Cl.Oc1ccc2ncnc(Nc3ccc(OCc4ccccc4)cc3)c2c1` [GI262866A], the potency estimated from few doses with STK16 was 1160 nM.
As to `Nc1c(C(=O)c2ccccc2)cnn1-c1ccc(F)cc1` [RO1151246-000], the potency estimated from few doses in the assay on CDK1 (setting [1]) is 1880 nM.
Take `COc1ccc(C2=NC(c3ccc(Cl)cc3F)C(C(=O)Nc3ccc4[nH]ncc4c3)=C(C)N2)cn1.O=C(O)C(F)(F)F` (centres unmarked) [GSK534913A]: in the assay with ADRBK1 (setting [1]), the potency estimated from few doses is 895 nM.
For the compound `Cc1ccc(-n2nc(C(C)(C)C)cc2NC(=O)Nc2ccc(OCCN3CCOCC3)cc2)cc1` [BIRB0876BS], the potency estimated from few doses in the assay with COX5A (setting [1]) is 963 nM.
As for `Cc1[nH]nc2c1N=C(c1ccccc1Cl)c1cc([N+](=O)[O-])ccc1N2` [RO0274406-000], in the assay on COX5A (compound concentrations: 100 nM and 1000 nM (sheet 'Samples'), CATDS: 8.1877347137814999E-2), the potency estimated from few doses is 832 nM.
